PubChem BioAssay AID1159580 (chemical genetic matrix, 2015)
Screen size: about 5,500 compounds; about 2,000 (36%) were called active. Inconclusive results (about 18%) are left out. Rule as the data show it: active = normalized growth mostly below about 0.91 (no sharp cut-off); inconclusive = no clear call, values can overlap the other calls; inactive = mostly above about 0.92. The list shows a part of the results.

Assay: chemical genetic growth profiling, strain panel (AID 1159580);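 also: tested at 20 µM; growth read once vehicle control cultures reached saturation at 30 °C; 1 = growth at the plate median or of vehicle wells; lower values mean less growth of the strain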
Conditions: S. cerevisiae deletion strains, growth OD

Measured: normalized growth

c1ccc2nc(N3CCNCC3)ccc2c1
inactive: locus YAL013W, strain DEP1, active compounds read low 0.992 | locus YAL021C, strain ccr4, active compounds read low 0.997 | locus YAL026C, strain drs2, active compounds read low 0.989 | locus YAL030W, strain snc1, active compounds read low 0.999 | locus YAL040C, strain CLN3, active compounds read low 1.02 | locus YBL061C, strain skt5, active compounds read low 1.01 | locus YBR009C, strain hhf1, active compounds read low 1.01 | locus YBR023C, strain chs3, active compounds read low 1.01 | locus YBR171W, strain sec66, active compounds read low 0.985 | locus YBR231C, strain swc5, active compounds read low 1.02 | locus YBR279W, strain paf1, active compounds read low 1.01 | locus YCL011C, strain gbp2, active compounds read low 0.97 | locus YCL016C, strain dcc1, active compounds read low 1.01 | locus YCL061C, strain MRC1 (second series), active compounds read low 1 | locus YCL061C, strain MRC1, active compounds read low 0.981 | locus YCL069W, strain vba3, active compounds read low 0.982 | locus YCR088W, strain abp1, active compounds read low 0.984 | locus YDL005C, strain med2, active compounds read low 1.01 | locus YDL040C, strain nat1, active compounds read low 1.01 | locus YDR001C, strain nth1, active compounds read low 0.982 | locus YDR069C, strain doa4, active compounds read low 0.975 | locus YDR137W, strain rgp1, active compounds read low 1.09 | locus YDR159W, strain sac3, active compounds read low 0.985 | locus YDR195W, strain ref2 1.01 | locus YDR297W, strain sur2, active compounds read low 1 | locus YDR334W, strain swr1, active compounds read low 1.01 | locus YDR335W, strain msn5, active compounds read low 1 | locus YDR363W, strain ESC2, active compounds read low 0.97 | locus YDR392W, strain spt3, active compounds read low 0.976 | locus YEL003W, strain gim4, active compounds read low 0.971 | locus YEL037C, strain rad23, active compounds read low 0.987 | locus YEL061C, strain CIN8 (second series), active compounds read low 0.988 | locus YER002W, strain NOP16, active compounds read low 1.03 | locus YER015W, strain faa2, active compounds read low 0.995 | locus YER016W, strain bim1, active compounds read low 1.01 | locus YER111C, strain swi4, active compounds read low 0.99 | locus YER155C, strain BEM2 (second series), active compounds read low 0.957 | locus YFR010W, strain ubp6, active compounds read low 0.985 | locus YGL167C, strain pmr1, active compounds read low 1.01 | locus YGL173C, strain kem1, active compounds read low 1.01 | locus YGL227W, strain vid30, active compounds read low 0.979 | locus YGL240W, strain doc1, active compounds read low 0.998 | locus YGL253W, strain hxk2, active compounds read low 1.01 | locus YGR078C, strain PAC10, active compounds read low 1.01 | locus YHR013C, strain ard1, active compounds read low 0.966 | locus YHR027C, strain rpn1, active compounds read low 1.01 | locus YHR030C, strain SLT2, active compounds read low 0.982 | locus YHR079C, strain IRE1, active compounds read low 0.993 | locus YHR142W, strain chs7, active compounds read low 0.968 | locus YJL092W, strain hpr5, active compounds read low 0.978 | locus YJL095W, strain BCK1 (second series), active compounds read low 1.01 | locus YJL095W, strain BCK1, active compounds read low 0.999 | locus YJL115W, strain asf1, active compounds read low 0.994 | locus YJL129C, strain trk1, active compounds read low 0.947 | locus YJL154C, strain vps35, active compounds read low 0.977 | locus YJL164C, strain tpk1, active compounds read low 1.01 | locus YJL166W, strain qcr8, active compounds read low 1.01 | locus YJL187C, strain SWE1, active compounds read low 1 | locus YJR066W, strain TOR1, active compounds read low 0.962 | locus YKL160W, strain elf1, active compounds read low 1 | locus YKR026C, strain gcn3, active compounds read low 0.981 | locus YKR091W, strain srl3, active compounds read low 1 | locus YLL001W, strain dnm1, active compounds read low 1.01 | locus YLL026W, active compounds read low 1 | locus YLL041C, strain sdh2, active compounds read low 1.01 | locus YLR027C, strain aat2, active compounds read low 1 | locus YLR113W, strain HOG1, active compounds read low 1.01 | locus YLR221C, strain rsa3, active compounds read low 1 | locus YLR258W, strain gsy2, active compounds read low 1.01 | locus YLR262C, strain YPT6 (second series), active compounds read low 1.03 | locus YLR320W, strain mms22, active compounds read low 1.02 | locus YLR342W, strain FKS1, active compounds read low 1.02 | locus YLR357W, strain rsc2, active compounds read low 1.04 | locus YLR370C, strain arc18, active compounds read low 1.01 | locus YLR384C, strain iki3, active compounds read low 1.01 | locus YML120C, strain ndi1, active compounds read low 1 | locus YMR058W, strain fet3, active compounds read low 0.989 | locus YMR125W, strain sto1, active compounds read low 0.99 | locus YMR129W, active compounds read low 0.99 | locus YMR205C, strain PFK2, active compounds read low 1 | locus YMR231W, strain pep5, active compounds read low 1.01 | locus YMR307W, strain GAS1, active compounds read low 1.01 | locus YNL071W, strain lat1, active compounds read low 0.999 | locus YNL128W, strain TEP1, active compounds read low 1.01 | locus YNL153C, strain GIM3, active compounds read low 0.958 | locus YNL175C, strain NOP13, active compounds read low 1.02 | locus YNL183C, strain NPR1, active compounds read low 0.95 | locus YNL197C, strain WHI3, active compounds read low 0.998 | locus YNL209W, strain ssb2, active compounds read low 0.998 | locus YNL224C, strain SQS1, active compounds read low 1.01 | locus YNL248C, strain rpa49, active compounds read low 0.996 | locus YNL322C, strain KRE1 (second series), active compounds read low 1 | locus YNR049C, strain mso1, active compounds read low 1 | locus YOR001W, strain rrp6, active compounds read low 0.995 | locus YOR070C, strain gyp1, active compounds read low 1 | locus YOR080W, strain dia2, active compounds read low 1 | locus YOR083W, strain WHI5 (second series), active compounds read low 1.02 | locus YOR083W, strain WHI5, active compounds read low 1.01 | locus YOR106W, strain vam3, active compounds read low 1.01 | locus YOR231W, strain MKK1, active compounds read low 0.99 | locus YOR265W, strain rbl2, active compounds read low 1 | locus YOR270C, strain vph1, active compounds read low 0.987 | locus YOR290C, strain snf2, active compounds read low 0.975 | locus YPL051W, strain arl3, active compounds read low 1.02 | locus YPL055C, strain LGE1, active compounds read low 0.988 | locus YPL078C, strain atp4, active compounds read low 0.984 | locus YPL106C, strain sse1, active compounds read low 1 | locus YPL240C, strain hsp82, active compounds read low 1.01 | locus YPL256C, strain CLN2, active compounds read low 0.988
